Experimental data as given in PubChem BioAssay (EPA / NIEHS).
Active and inactive are the calls of the source. Rule for the calls: active = hit-call score of the fitted dose curve at least 0.9, where 1 is the maximum; inactive = score below 0.9.

Test: ATG_GATA_CIS: Attagene CIS-FACTORIAL HepG2 Assay for human GATA Binding Protein (AID 2282944)
Details: HepG2 GATA cis-element reporter, Attagene multiplex mRNA; actives raise or lower the signal
Protocol: ATG_CIS is a cell-based, multiplexed-readout assay that uses HepG2, a human liver cell line, with measurements taken at 24 hours after chemical dosing in a 24-well plate.ATG_GATA_CIS is one of 52 assay component(s) measured or calculated from the ATG_CIS assay. It is designed to make measurements of mRNA induction, a form of inducible reporter, as detected with fluorescence intensity signals by Reverse transcription polymerase chain reaction (RT-PCR) and Capillary electrophoresis technology.Data from the assay component ATG_GATA_CIS was analyzed into 1 assay endpoint. This assay endpoint, ATG_GATA_CIS, was analyzed with bidirectional fitting relative to DMSO as the negative control and baseline of activity. Using a type of inducible reporter, measures of mRNA for gain or loss-of-signal activity can be used to understand the reporter gene at the transcription factor-level as they relate to the gene GATA1. Furthermore, this assay endpoint can be referred to as a primary readout, because this assay has produced multiple assay endpoints where this one serves a reporter gene function. To generalize the intended target to other relatable targets, this assay endpoint is annotated to the dna binding intended target family, where the subfamily is GATA proteins.
Human liver HepG2 cells are transiently transfected with multiple reporter transcription units (MRTUs) in 6-well plates using FuGene 6 reagent (Roche; 3 ml FuGene/1 mg DNA). The MRTU constructs are regulated by a cis-regulating element (promoter). […] A major difference between the CIS and TRANS system is that in CIS activities of endogenous TFs are measured, whereas the TRANS assay evaluates changes in activities of exogenous, chimeric NR-Gal4 proteins. […] At the end of 24 hour incubation, total RNA was isolated using TriZol reagent (Invitrogen). The isolated RNA is then reverse-transcribed using oligo(dT) primer and Mo-MLV reverse transcriptase (Invitrogen) with DNAse I (Ambion) treatment for 30 min. The one-tenth of the produced cDNA was amplified by PCR using Taq DNA polymerase (Invitrogen) and two reporter sequence-specific primers. The PCR products were fluorescently labeled by primer extension with 6-arboxyfluorescein (6-FAM) 5'-labeled reporter sequence-specific primer (2 min at 95 C, 20 s at 68 C and 10 min at 72 C) and these products were digested with 5U of HpaI (New England Biolabs) for 2h at 37 C. The fragments were purified using Qiaquick PCR columns (Qiagen), analyzed on an ABI 3130xL genetic analyzer (Applied Biosystems) with peak positions identified by using a set of X-rhodamine (ROX)-labeled MapMarker1000 molecular weight standards (BioVentures). The raw capillary electrophoresis data was processed using Attagraph software (Attagene).

outcome, inactive:
C=C(C)C(=O)OCCCCCC
F[B-](F)(F)F
CC(O)(P(=O)(O)O)P(=O)(O)O
Clc1ccc(Sc2cc(Cl)c(Cl)cc2Cl)cc1
CCC(C)=NO
CN1CCCC1
CC/C=C/CCO
CC[N+](CC)(CC(=O)Nc1c(C)cccc1C)Cc1ccccc1 (tested in a mixture with another compound)
CC/C=C\CCO
CN(C)N=Nc1ccccc1
C=CCOC(=O)C(=C)C
O=C(C(=O)c1ccccc1)c1ccccc1
Cc1cc(-n2nc3ccc(Cl)cc3n2)c(O)c(C(C)(C)C)c1
CCCCCCC1CCC(=O)O1 (stereo not given)
NC(N)=Nc1nc(CSCCC(N)=NS(N)(=O)=O)cs1
Clc1ccccn1
CCCCOC(=O)COc1ccc(Cl)cc1Cl
c1ccc2c(c1)Oc1ccccc1S2
CCCCCCCC#N
CCCOCCC
CC(=O)c1nccs1
N#CCN(CC#N)CCN(CC#N)CC#N
CC(C)CC(=O)CC(C)CC(C)C (stereo not given)
CN(C)c1ccc(C(c2ccccc2)c2ccc(N(C)C)cc2)cc1
CC(C)CC(=O)CC(C)C
CC1(C)S[C@@H]2[C@H](NC(=O)[C@H](N)c3ccccc3)C(=O)N2[C@H]1C(=O)O
CCOC(=O)CC(=O)OCC
Oc1cccc2ccccc12
CC/C=C\CC/C=C/C(OCC)OCC
COC(=O)c1ccccc1
O=C(O)Cc1c[nH]c2ccccc12
CC1=C(CC(=O)O)c2cc(F)ccc2/C1=C\c1ccc(S(C)=O)cc1 (stereo not given)
CCC(C)(CCC(C)C)C(=O)O (stereo not given)
C=C1CC[C@H]2C[C@@H]1C2(C)C
Nc1ccc(S(=O)(=O)Nc2cnc3ccccc3n2)cc1
O=C(O)c1ccccc1C(=O)O
CCCCn1cc[n+](C)c1
COC(=O)/C=C\C(=O)OC
CCCCNC(N)=O
CCC(=O)OCc1ccc(OC)cc1
